Assay results from the supplement of paper PMC6555819.

Assays:
Experiment in all cases: PBM binding z-score (relative to random genomic background probes); higher = stronger binding; sequences stand for … in GC…GCGATTGACAGCGTAGAATGAAGG
[1] = system: RARb homodimer (NR concentration 270 nM)
Procedure, shortened: (§1)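 For binding z-scores, the reference was random background probes on custom Agilent 4×180K protein-binding microarrays. These arrays were incubated 1 h with ligand-free nuclear receptor dimers in PBS pH 7.4, 2% milk, 0.02% Triton X-100, 1 mM DTT, 0.2 mg/mL BSA and 0.4 mg/ml salmon testes DNA. Fluorescence was scanned after antibody detection of each partner (one per run) and regression-normalized.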

[2] = system: RARg:RXRa (NR concentration 270 nM, RXRa partner concentration 90 nM)
Procedure, shortened: as §1

[3] = system: RARg homodimer (NR concentration 270 nM)
Procedure, shortened: as §1

[4] = system: RXRa DBDmut IVT, anti-RXR (DBD mutation: RXRa K156A/R161A, NR concentration 90 nM)
Procedure, shortened: as §1

[5] = system: RXRa homodimer (NR concentration 180 nM)
Procedure, shortened: as §1

[6] = system: THRa:RXRa (NR concentration 90 nM, RXRa partner concentration 90 nM)
Procedure, shortened: as §1

[7] = system: THRa homodimer (NR concentration 90 nM)
Procedure, shortened: as §1

[8] = system: VDR homodimer (NR concentration 270 nM)
Procedure, shortened: as §1

Sequence | PBM binding z-score [1] | PBM binding z-score [2] | PBM binding z-score [3] | PBM binding z-score [4] | PBM binding z-score [5] | PBM binding z-score [6] | PBM binding z-score [7] | PBM binding z-score [8]
CCGACAGGGGCAAGGTTACCATAACGCACAGCCA | 1.43 | 1.58 | 1.94 | 0.0606 | 1.58 | 1.37 | 0.432 | 0.707
TCATATATGTAAAGGTGAAAGTCGAACGATATGA | 1.45 | 1.45 | 1.16 | 0.622 | 2.19 | 1.19 | -0.594 | 0.112
CGTCCAAGGTCAGCAGGTCAGTGAGAGCGACGTG | 5.13 | 6.35 | 6.67 | 2.46 | 5.29 | 4.01 | 2.56 | 1.93
GCTGCTAGGTCAGGTTGGGCAGCTAACGGGTACG | 2.36 | 2.43 | 3.88 | 0.101 | 0.717 | 1.91 | 0.583 | 0.178
AATACAGGGTCATCGTAAGCCAGAGTACGCACAG | 3.27 | 5.55 | 4.8 | 3.07 | 6.56 | 3.68 | 1.39 | 3.12
GCTATTAGTTGCAAGGGCAACCGAATGATTCTCG | 1.12 | 0.13 | 0.552 | 0.914 | 0.35 | 0.666 | 0.326 | 0.363
ATCTCTAGGTAAGACTCAGTTCAGTGCAGAACGC | 0.696 | 0.23 | 0.29 | 0.644 | 0.206 | 0.914 | 0.919 | 1.71
